Source: PubChem
Compounds with a hit are over-represented: about 19% of the library has one in this group of screens.
DT40 TDP1 CPT = DT40-hTDP1 cell growth loss with CPT; 12% of 420,000 active; AID 686979; chicken DT40 Tdp1-/-;hTDP1 cells + 20 nM CPT, ATP luminescence, 48 h; Potency, µM (top dose mostly 46.2 µM), usual class: inhibitors; note: nearly all actives have a fitted effect of over 55% in size
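Chicken DT40 Tdp1-/- cells stably complemented with human TDP1 were seeded at 400 cells/well in medium containing 20 nM camptothecin, exposed to pin-transferred compounds, and grown at 37 °C for at least 48 hr. Viability was read as ATP luminescence.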
HT1080NT lethal = kills 2HG-producing HT-1080-NT fibrosarcoma cells; HT-1080-NT fibrosarcoma viability, CellTiter-Glo ATP luminescence, 48 h; Potency, µM (top dose mostly 46.1 µM), usual class: cytotoxic; 1.6% of 360,000 active; AID 686970;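 note: NT is the 2HG producing partner of a matched IDH1 knockdown line; nearly all actives have a fitted effect of over 55% in size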
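Compounds were tested in concentration-response format on HT-1080-NT cells for 48 hours at 37 degrees C. Cell viability came from CellTiter-Glo luminescence; curves were classified by r2, response magnitude and activity.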
DT40 TDP1 no CPT = qHTS for Inhibitors of human tyrosyl-DNA phosphodiesterase 1 (TDP1): qHTS in cells in absence of CPT; DT40 Tdp1-/- hTDP1 cells, no CPT, ATP luminescence, 48 h; Potency, µM (doses to about 46.2 µM), usual class: inhibitors; 15% of 420,000 active; AID 686978, 2013; note: nearly all actives have a fitted effect of over 55% in size
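Compound effects on proliferation are scored in DT40 Tdp1-/-;hTDP1 cells in the absence of CPT. ATP levels (CellTiter-Glo luminescence) are recorded after a ≥48 hr, 37 °C incubation.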
IL-1B inflam inh = inhibitors of inflammasome signaling (IL-1 beta secretion) | THP-1 LPS/ATP IL-1B secretion, AlphaLISA, 16 h; hits give low values | 4.7% of 360,000 active | activity change, % at 57.5 µM; in the data active = activity change below about -50%; inconclusive = mostly about -30% to -49%
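THP-1 cells pretreated 1 hr with compounds (up to 57.5 uM final), then stimulated with LPS (250 ng/mL final) plus ATP (1.25 mM final); secreted IL-1B measured by AlphaLISA after 16 hr, decreased signal indicating inhibition.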
HT1080 IDH1KD tx = HT-1080 IDH1 knockdown cell toxicity (counter line) | HT-1080 IDH1 knockdown viability, ATP luminescence, 48 h | Potency, µM (series often up to 46.1 µM), actives largely listed as cytotoxic | 2% of 360,000 active | AID 686971
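Knockdown cells (IDH1KD HT-1080) received compounds 2 h after plating at 750 cells/well and were kept 48 h at 37 °C in 5% FBS RPMI. A CellTiter-Glo luminescence read gave % activity for curve fitting.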
Hits are given with their value; i = inactive; ? = inconclusive; nt = no result given; [ ] = remark or other dose. Unless noted, calls come from the whole dose curve; as a rule, active = well fitted curve in the direction sought with a large enough effect; inconclusive = small, poorly fitted or top-dose-only effect, or another doubt; inactive = no such curve, though single readings can be large; an effect the other way counts as inactive or inconclusive.

SMILES	DT40 TDP1 CPT	HT1080NT lethal	DT40 TDP1 no CPT	IL-1B inflam inh	HT1080 IDH1KD tx
CC1CCN(Cc2c(C(=O)N/N=C/c3cccc(C(F)(F)F)c3)nnn2-c2nonc2N)CC1	15µM	i	15µM	i	?
Cc1cc(C(=O)CSc2nnc(-c3ccco3)o2)c(C)n1CC1COc2ccccc2O1 (stereo unspecified)	16µM	i	21µM	?	i
Cc1nn(Cc2c(Cl)cccc2Cl)c(C)c1NC(=O)c1sc2ccccc2c1Cl	18.4µM	?	16.4µM	i	?
Cc1csc(NC(=O)CSc2nsc(SCC(=O)Nc3nc(C)cs3)c2C#N)n1	15.8µM	i	12.6µM	i	?
CCOc1cc(-c2cc(-c3ccccc3)nc(N)c2C#N)ccc1O	23µM	i	?	?	i
COc1ccc(C2Nc3ccccc3C(=O)N2Cc2ccccc2)cc1OC (stereo unspecified)	i	i	?	i	i
COc1ccccc1-n1c(=O)[nH]c2c(C(N)=O)nc(CC(C)C)nc21	i	i	i	i	i
Nc1ccn([C@@H]2O[C@H](CNCc3cnc(N4CCOCC4)s3)[C@@H](O)[C@H]2O)c(=O)n1	i	i	?	i	i
O=C(Cn1cc(C(F)(F)F)ccc1=O)NC1CCCC1	i	i	i	i	i
CC(C)C1C(=O)N(Cc2cn(CCC3OCCO3)nn2)CCS(=O)(=O)N1Cc1ccc(-c2cccc(CO)c2)cc1 (stereo unspecified)	?	i	23µM	i	i
CC(=O)Cn1c(N2CCC(Cc3ccccc3)CC2)nc2c1c(=O)[nH]c(=O)n2C	?	i	16.4µM	i	i
Cc1ccc(NC(=S)NNc2ncc(C(F)(F)F)cc2Cl)cc1	?	?	?	i	?
CCCCOc1ccccc1C1NC(=O)CCC1[N+](=O)[O-] (stereo unspecified)	i	i	i	i	i
CN(CC(=O)Nc1cccc(C(F)(F)F)c1)Cc1ccccc1	?	i	9.2µM	?	i
O=C(c1ccc(F)cc1F)N1CCC(c2nc(-c3ccc(S(=O)(=O)N4CCCC4)cc3)no2)CC1	i	nt	i	nt	nt
CC(=O)c1ccc(NC(=O)NC2CCCCCCC2)cc1	?	i	i	-66.0	i
CCOC(=O)c1cc(-c2ccccc2)n(-c2cccc(C(=O)N(CC)c3ccccc3)c2)c1C	15µM	nt	18µM	nt	nt
CC(=O)NCCc1nc2cc(NC(=O)COc3ccc(C)cc3)ccc2n1C	i	i	i	i	i
CNC(=O)COC(=O)/C=C/c1nc2ccccc2s1	i	i	?	i	i
CCN(CC)CCCNC(=O)c1cc(Nc2ccc(OC)cc2)nc2ccccc12	18.4µM	i	23.1µM	-60.4	?
CCOc1ccc(N)c(SSc2cc(OCC)ccc2N)c1	2.59µM	?	5.17µM	i	?
O=C(/C=C/c1ccccc1[N+](=O)[O-])N1CCCCC1	?	i	i	i	i
Cc1cc(Br)c(NC(=O)COn2nnc3ccc(S(C)(=O)=O)cc32)c(Br)c1	i	i	i	-65.5	i
COc1ccccc1C#CC1=CC(=O)C[C@H](c2ccc(F)cc2)C1	15µM	?	16µM	-58	i
CN1CCN(c2ncnc3c2ncn3[C@H]2CN(C)C[C@@H](CO)O2)CC1	i	i	i	i	?
SMILES	DT40 TDP1 CPT	HT1080NT lethal	DT40 TDP1 no CPT	IL-1B inflam inh	HT1080 IDH1KD tx
COc1ccccc1NS(=O)(=O)c1cccc(NC(=O)NCCCl)c1	21µM	i	?	i	i
Cc1cnc(C(=O)OCC(=O)Nc2ccc(Br)c(C)c2)cn1	i	i	i	i	i
Cc1nc(SCc2cccnc2)[nH]c(=O)c1C	i	i	i	i	i
O=C(Oc1ccc(N(Cc2cccs2)C2=NS(=O)(=O)c3ccccc32)cc1)c1ccccc1F	i	i	i	i	i
NC(=O)CC(NC(=O)c1ccc(Br)cc1)c1ccc(NC2CCCCCCC2)c([N+](=O)[O-])c1 (stereo unspecified)	16µM	?	16µM	?	?
O=C(c1ccc(OC2CCN(CCc3ccccc3)CC2)cc1)N1CCCC1	i	i	i	i	i
CC(C)NCC(O)(c1ccc(Cl)cc1)c1ccc(Cl)cc1	?	i	20.6µM	-83.6	i
CCCC(=O)N1CCCC(c2cc(C(=O)NCc3ccc(F)cc3)no2)C1 (stereo unspecified)	i	i	i	i	i
CS(=O)(=O)N1CC(C(=O)O)Oc2ccc(CC(=O)O)cc21 (stereo unspecified)	i	i	i	i	i
CCOc1ccc(C2=CC(c3cccc(Br)c3)n3c(nc4ccccc43)N2)cc1Cl (stereo unspecified)	?	nt	13µM	nt	nt
O=C(CSc1nc2ccccc2[nH]1)NCc1ccco1	i	i	i	i	i[9.24 µM]
O=C1C(=O)N(Cc2cccs2)c2ccccc21	4.61µM	i	5.17µM	i	?
Cc1nnsc1C(=O)Oc1ccccc1Cl	i	nt	i	nt	nt
Cc1cccc(NC(=O)COC(=O)c2cccs2)c1C	i	i	i	i	i
Clc1ccccc1-c1nn2c(-c3ccncc3)nnc2s1	16µM	i	23µM	-67	i
COc1ccccc1CCNC(=O)c1ccc2c(c1)c(C)c(C)n2C	7.3µM	nt	7.3µM	nt	nt
CC(C)c1nc2cc3ccccc3cc2[nH]1	i	i	i	-53.1	i
COc1ccccc1C(=O)C1CCCN(C(=O)CN2CCCCC2=O)C1 (stereo unspecified)	i	i	i	i	i
CN(C)CCCNS(=O)(=O)c1ccc(Cl)s1	i	i	i	i	i
CN(C)c1nc(NCc2ccccc2)nc(SCC(=O)Nc2ccccc2)n1	?	?	?	-77	?
O=C(Nc1cccc(C(=O)N2CCN(c3cccc(Cl)c3)CC2)c1)c1nsc2ccccc12	18µM	nt	16µM	nt	nt
CN1CCC(NC(=O)c2cccc(Oc3ccccc3)c2)CC1	i	i	i	i	i
CC(=O)NC1=NN(C(C)=O)C(C)(c2ccco2)S1 (stereo unspecified)	i	?	i	i	23µM
CC(C)c1c(C(=O)N/N=C/c2ccc(C(F)(F)F)cc2)nnn1-c1nonc1N	15µM	?	13µM	i	26µM
C=CCN1C(=O)C2(NC(=O)c3ccccc3N2)c2ccccc21 (stereo unspecified)	18.4µM	?	?	i	?
Cc1ccc(S(=O)(=O)Nc2ccc(C(OC(=O)c3ccccc3[N+](=O)[O-])(C(F)(F)F)C(F)(F)F)cc2)cc1	?	i	?	-88	?
